# Test results from paper PMC7862700, “An all-to-all approach to the identification of sequence-specific readers for epigenetic DNA modifications on cytosine”.
# Columns and labels:
# Experiment in all cases: DAPPL (digital affinity profiling via proximity ligation, sequencing); 10 mM Tris-HCl pH 7.5, 50 mM NaCl, 1 mM DTT, 4% glycerol, room temperature, 30 min; GST-TFs on glutathione beads, 16-mer random dsDNA library, 0.1% formaldehyde crosslink after washing; high values mean tight binding
# FEV = molecular target: T1, FEV (Homo sapiens, UniProt Q99581 1-238); settings: protein: recombinant; tags: N-terminal GST; dsDNA, one strand shown
# T1 sequence: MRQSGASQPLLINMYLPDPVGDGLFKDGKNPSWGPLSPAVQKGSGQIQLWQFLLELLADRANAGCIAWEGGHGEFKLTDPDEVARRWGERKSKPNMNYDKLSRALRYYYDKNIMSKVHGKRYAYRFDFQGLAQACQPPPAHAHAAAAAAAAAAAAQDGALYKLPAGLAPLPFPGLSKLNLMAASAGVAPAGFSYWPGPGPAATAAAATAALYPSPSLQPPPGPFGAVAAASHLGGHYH
# Method in brief: (§1)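 Each value of binding signal is a hexamer's read frequency for a factor divided by the same hexamer's frequency in the tag-only sample. Barcoded, bead-captured GST fusions of human transcription factors made in yeast were pooled with that sample and incubated with 200 nmole of a random double-stranded 16-mer DNA library in Tris/NaCl/DTT/glycerol buffer at room temperature for 30 min. Washing, 0.1% formaldehyde crosslinking, proximity ligation, PCR and Illumina NextSeq500 sequencing followed.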
# ETV5 = ETV5 (Homo sapiens, UniProt P41161 1-510); settings: protein: recombinant; tags: N-terminal GST; dsDNA, one strand shown
# Method in brief: as §1
# HSF1 = HSF1 (Homo sapiens, UniProt Q00613 1-529); settings: protein: recombinant; tags: N-terminal GST; chain copies: 3; dsDNA, one strand shown
# Method in brief: as §1
# SPIC = molecular target: T2, SPIC (Homo sapiens, UniProt Q8N5J4 1-248); settings: protein: recombinant; tags: N-terminal GST; dsDNA, one strand shown
# T2 sequence: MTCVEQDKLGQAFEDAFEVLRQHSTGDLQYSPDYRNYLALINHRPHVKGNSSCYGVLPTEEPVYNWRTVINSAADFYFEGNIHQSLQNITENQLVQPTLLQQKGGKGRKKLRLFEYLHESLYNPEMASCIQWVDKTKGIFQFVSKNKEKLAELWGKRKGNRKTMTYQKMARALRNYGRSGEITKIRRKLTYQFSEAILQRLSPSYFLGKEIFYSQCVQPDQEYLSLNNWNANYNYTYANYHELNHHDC
# Method in brief: as §1
# ELF4 = ELF4 (Homo sapiens, UniProt Q99607 1-663); settings: protein: recombinant; tags: N-terminal GST; dsDNA, one strand shown
# Method in brief: as §1
# ELK4 = molecular target: T3, ELK4 (Homo sapiens, UniProt P28324-2 1-405); settings: protein: recombinant; tags: N-terminal GST; dsDNA, one strand shown
# T3 sequence: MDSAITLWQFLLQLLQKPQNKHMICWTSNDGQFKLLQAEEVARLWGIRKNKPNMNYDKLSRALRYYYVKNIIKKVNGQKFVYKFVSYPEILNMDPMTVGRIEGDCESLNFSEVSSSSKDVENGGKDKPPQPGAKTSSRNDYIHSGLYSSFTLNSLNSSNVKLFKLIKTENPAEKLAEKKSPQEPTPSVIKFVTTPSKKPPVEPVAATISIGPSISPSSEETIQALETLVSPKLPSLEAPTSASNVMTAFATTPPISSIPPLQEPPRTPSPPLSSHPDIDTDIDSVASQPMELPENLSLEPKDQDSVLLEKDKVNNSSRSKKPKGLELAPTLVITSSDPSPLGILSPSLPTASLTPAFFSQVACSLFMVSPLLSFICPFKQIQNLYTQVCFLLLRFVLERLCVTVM
# Method in brief: as §1
# ETV2 = molecular target: T4, ETV2 (Homo sapiens, UniProt O00321 1-342); settings: protein: recombinant; tags: N-terminal GST; dsDNA, one strand shown
# T4 sequence: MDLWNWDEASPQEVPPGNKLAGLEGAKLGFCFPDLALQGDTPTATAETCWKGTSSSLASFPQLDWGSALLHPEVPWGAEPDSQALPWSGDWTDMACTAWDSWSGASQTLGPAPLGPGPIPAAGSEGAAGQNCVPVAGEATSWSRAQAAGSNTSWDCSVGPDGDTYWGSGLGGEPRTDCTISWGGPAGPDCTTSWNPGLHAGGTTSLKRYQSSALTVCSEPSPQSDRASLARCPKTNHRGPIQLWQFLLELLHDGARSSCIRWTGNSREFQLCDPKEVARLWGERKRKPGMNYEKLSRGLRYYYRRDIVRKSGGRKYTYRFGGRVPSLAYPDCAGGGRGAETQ
# Method in brief: as §1
# ELF3 = molecular target: T5, ELF3 (Homo sapiens, UniProt P78545 1-371); settings: protein: recombinant; tags: N-terminal GST; dsDNA, one strand shown
# T5 sequence: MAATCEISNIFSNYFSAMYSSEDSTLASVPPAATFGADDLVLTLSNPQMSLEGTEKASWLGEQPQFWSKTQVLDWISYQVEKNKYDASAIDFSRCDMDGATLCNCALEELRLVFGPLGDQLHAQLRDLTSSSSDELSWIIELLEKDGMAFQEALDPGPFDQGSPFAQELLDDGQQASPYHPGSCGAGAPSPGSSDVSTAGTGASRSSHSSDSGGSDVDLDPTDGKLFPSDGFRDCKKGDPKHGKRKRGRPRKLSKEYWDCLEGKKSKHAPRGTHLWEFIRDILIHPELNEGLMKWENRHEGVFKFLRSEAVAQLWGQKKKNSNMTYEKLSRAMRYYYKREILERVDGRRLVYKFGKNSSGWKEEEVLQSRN
# Method in brief: as §1
# CRX = CRX (Homo sapiens, UniProt O43186 1-299); settings: protein: recombinant; tags: N-terminal GST; dsDNA, one strand shown
# Method in brief: as §1
# ETV1 = ETV1 (Homo sapiens, UniProt P50549 1-477); settings: protein: recombinant; tags: N-terminal GST; dsDNA, one strand shown
# Method in brief: as §1
# ERF = molecular target: T6, ERF (Homo sapiens, UniProt P50548 1-548); settings: protein: recombinant; tags: N-terminal GST; dsDNA, one strand shown
# T6 sequence: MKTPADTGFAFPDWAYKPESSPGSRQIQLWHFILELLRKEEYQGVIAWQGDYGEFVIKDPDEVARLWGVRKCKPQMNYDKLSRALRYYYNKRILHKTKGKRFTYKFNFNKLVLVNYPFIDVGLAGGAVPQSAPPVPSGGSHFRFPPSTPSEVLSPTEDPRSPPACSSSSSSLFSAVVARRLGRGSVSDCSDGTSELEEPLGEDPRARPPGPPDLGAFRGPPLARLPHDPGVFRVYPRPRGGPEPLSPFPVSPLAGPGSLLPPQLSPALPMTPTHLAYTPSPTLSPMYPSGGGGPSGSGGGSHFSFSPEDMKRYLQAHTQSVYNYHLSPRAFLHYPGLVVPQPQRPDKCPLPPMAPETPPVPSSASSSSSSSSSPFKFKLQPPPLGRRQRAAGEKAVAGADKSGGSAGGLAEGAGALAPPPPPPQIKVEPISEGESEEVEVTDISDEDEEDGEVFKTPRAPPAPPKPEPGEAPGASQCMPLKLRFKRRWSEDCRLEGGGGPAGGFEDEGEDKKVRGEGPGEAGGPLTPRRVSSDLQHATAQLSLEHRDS
# Method in brief: as §1
# ETV3L = molecular target: T7, ETV3L (Homo sapiens, UniProt Q6ZN32 1-361); settings: protein: recombinant; tags: N-terminal GST; dsDNA, one strand shown
# T7 sequence: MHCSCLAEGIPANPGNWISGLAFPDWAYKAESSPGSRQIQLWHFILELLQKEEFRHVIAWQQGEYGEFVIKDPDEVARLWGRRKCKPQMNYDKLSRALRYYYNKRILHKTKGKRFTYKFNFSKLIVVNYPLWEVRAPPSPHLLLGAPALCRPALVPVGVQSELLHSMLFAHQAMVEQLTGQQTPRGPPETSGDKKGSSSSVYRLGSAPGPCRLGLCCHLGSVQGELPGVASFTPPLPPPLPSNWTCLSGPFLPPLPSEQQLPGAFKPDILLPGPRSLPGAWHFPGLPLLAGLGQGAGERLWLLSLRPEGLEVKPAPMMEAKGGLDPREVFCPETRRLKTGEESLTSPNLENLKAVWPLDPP
# Method in brief: as §1
# ETS2 = molecular target: T8, ETS2 (Homo sapiens, UniProt P15036 1-469); settings: protein: recombinant; tags: N-terminal GST; dsDNA, one strand shown
# T8 sequence: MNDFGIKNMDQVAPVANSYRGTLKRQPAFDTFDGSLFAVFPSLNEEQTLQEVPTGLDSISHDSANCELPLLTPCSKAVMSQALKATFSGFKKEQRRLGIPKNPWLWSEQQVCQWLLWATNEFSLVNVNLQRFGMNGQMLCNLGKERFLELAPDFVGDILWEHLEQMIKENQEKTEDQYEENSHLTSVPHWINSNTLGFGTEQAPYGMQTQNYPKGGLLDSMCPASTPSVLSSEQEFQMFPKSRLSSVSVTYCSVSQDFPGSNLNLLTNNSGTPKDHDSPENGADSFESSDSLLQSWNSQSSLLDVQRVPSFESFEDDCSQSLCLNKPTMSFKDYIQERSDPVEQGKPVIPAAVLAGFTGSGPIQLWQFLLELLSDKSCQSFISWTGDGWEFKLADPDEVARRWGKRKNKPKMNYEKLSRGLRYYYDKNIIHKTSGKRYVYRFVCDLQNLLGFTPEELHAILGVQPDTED
# Method in brief: as §1
# SPDEF = molecular target: T9, SPDEF (Homo sapiens, UniProt O95238 1-335); settings: protein: recombinant; tags: N-terminal GST; dsDNA, one strand shown
# T9 sequence: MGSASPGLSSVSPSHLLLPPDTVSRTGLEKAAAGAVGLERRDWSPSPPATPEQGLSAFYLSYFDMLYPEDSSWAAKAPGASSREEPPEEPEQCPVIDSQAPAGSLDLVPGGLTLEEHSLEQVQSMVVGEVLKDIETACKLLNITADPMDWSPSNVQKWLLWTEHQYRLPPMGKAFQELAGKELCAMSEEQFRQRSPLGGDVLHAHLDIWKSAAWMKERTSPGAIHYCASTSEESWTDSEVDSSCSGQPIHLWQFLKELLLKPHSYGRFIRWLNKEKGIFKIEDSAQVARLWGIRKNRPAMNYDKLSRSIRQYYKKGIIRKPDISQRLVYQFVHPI
# Method in brief: as §1
# ETV7 = molecular target: T10, ETV7 (Homo sapiens, UniProt Q9Y603 1-341); settings: protein: recombinant; tags: N-terminal GST; dsDNA, one strand shown
# T10 sequence: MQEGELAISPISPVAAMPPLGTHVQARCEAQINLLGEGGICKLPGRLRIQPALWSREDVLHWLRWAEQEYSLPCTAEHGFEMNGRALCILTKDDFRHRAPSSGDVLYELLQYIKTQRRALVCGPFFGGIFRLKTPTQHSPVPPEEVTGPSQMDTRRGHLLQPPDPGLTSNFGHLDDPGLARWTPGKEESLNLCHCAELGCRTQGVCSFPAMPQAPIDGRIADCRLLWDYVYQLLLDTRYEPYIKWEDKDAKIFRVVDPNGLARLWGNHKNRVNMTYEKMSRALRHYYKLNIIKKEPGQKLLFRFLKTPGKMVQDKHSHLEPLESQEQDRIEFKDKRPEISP
# Method in brief: as §1
# ELF5 = molecular target: T11, ELF5 (Homo sapiens, UniProt Q9UKW6-2 1-255); settings: protein: recombinant; tags: N-terminal GST; dsDNA, one strand shown
# T11 sequence: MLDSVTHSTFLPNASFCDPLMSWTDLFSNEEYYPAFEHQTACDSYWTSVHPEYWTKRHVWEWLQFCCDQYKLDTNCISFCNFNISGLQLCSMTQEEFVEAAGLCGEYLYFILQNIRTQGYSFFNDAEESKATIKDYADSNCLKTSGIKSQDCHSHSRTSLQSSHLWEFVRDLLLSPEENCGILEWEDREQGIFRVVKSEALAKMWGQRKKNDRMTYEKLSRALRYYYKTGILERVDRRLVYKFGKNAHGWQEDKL
# Method in brief: as §1
# ETV3 = molecular target: T12, ETV3 (Homo sapiens, UniProt P41162-2 1-143); settings: protein: recombinant; tags: N-terminal GST; dsDNA, one strand shown
# T12 sequence: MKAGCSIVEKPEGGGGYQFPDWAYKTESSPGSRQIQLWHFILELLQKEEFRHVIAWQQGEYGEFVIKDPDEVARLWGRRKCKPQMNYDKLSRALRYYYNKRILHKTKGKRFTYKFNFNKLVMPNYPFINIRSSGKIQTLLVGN
# Method in brief: as §1
# ETV6 = ETV6 (Homo sapiens, UniProt P41212 1-452); settings: protein: recombinant; tags: N-terminal GST; dsDNA, one strand shown
# Method in brief: as §1
# Sequence of CRX (O43186 whole entry): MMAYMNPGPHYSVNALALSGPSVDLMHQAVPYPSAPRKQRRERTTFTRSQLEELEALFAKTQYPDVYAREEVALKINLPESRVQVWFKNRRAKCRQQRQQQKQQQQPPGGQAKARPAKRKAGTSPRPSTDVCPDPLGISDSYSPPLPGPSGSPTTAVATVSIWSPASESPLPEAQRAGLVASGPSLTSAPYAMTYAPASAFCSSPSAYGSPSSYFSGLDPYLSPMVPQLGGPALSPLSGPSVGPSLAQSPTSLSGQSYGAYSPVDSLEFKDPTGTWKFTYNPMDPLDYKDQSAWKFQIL
# Sequence of HSF1 (Q00613 whole entry): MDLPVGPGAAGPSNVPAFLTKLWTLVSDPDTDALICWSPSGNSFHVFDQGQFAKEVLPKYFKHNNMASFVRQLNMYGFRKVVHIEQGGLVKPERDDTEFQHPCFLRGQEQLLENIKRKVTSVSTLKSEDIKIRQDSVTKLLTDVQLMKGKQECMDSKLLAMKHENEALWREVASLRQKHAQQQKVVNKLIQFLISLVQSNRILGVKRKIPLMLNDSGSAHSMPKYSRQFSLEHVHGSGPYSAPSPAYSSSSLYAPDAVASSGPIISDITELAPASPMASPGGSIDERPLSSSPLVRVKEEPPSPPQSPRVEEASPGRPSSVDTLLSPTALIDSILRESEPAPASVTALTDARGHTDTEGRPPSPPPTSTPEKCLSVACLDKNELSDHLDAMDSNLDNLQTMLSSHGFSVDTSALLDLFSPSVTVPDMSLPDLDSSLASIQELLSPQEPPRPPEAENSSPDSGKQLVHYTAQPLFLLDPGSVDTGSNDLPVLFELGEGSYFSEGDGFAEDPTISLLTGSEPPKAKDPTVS
# Sequence of ELF4 (Q99607 whole entry): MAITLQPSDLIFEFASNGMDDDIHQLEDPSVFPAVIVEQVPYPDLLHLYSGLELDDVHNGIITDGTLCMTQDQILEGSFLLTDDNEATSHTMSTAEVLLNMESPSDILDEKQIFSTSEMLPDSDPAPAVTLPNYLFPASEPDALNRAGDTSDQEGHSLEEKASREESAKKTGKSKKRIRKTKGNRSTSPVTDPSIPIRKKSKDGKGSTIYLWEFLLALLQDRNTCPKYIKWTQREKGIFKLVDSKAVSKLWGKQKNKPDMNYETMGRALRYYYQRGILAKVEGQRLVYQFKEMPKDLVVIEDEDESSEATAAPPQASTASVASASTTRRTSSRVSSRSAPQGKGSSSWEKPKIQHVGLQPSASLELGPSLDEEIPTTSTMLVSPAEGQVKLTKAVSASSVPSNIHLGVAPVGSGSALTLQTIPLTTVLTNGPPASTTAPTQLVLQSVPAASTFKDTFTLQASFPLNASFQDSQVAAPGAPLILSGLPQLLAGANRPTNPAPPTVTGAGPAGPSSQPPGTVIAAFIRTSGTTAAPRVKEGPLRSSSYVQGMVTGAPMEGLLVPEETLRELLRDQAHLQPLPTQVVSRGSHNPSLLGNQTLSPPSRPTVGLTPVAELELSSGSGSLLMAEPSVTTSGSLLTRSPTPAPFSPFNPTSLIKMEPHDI
# Sequence of ETV6 (P41212 whole entry): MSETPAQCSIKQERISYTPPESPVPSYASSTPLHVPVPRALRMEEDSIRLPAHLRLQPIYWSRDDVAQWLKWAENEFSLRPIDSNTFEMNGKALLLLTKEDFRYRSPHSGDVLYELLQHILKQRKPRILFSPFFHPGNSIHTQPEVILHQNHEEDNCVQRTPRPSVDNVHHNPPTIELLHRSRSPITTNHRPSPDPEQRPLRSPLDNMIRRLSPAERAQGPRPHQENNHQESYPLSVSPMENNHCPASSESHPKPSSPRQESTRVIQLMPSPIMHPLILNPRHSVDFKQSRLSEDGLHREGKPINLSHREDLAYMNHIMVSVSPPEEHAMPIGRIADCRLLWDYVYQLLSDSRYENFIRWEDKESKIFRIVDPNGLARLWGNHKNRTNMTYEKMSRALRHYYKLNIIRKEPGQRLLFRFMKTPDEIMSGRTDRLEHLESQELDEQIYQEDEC
# Sequence of ETV1 (P50549 whole entry): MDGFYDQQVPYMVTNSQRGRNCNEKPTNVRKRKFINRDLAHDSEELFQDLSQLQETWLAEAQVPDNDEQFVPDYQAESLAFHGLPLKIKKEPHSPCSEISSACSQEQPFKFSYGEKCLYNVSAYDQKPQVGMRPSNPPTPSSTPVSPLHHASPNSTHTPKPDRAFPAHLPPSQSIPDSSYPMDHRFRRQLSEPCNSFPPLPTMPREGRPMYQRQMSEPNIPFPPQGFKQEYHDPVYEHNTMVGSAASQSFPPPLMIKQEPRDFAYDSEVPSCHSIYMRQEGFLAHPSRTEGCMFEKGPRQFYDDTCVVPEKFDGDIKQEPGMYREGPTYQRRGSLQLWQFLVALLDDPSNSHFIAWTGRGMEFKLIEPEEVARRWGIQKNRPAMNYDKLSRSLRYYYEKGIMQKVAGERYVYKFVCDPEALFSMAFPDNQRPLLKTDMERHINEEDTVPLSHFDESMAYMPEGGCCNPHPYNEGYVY
# Sequence of ETV5 (P41161 whole entry): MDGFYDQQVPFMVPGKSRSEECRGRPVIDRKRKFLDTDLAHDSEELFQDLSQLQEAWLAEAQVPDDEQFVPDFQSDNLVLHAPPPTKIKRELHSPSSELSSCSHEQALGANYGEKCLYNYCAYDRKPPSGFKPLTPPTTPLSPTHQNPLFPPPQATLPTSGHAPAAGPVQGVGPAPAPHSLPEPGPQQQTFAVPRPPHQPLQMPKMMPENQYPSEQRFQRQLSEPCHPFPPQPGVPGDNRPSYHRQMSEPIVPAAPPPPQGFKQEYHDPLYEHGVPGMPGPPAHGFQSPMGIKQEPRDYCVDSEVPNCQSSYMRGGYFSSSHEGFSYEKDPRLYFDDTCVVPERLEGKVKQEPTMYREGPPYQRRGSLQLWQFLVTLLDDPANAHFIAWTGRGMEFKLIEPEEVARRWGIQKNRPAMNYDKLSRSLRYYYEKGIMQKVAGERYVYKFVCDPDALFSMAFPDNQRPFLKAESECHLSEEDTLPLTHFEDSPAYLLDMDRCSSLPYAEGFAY
sequence,measurement,setting,value
AATGCA,binding signal,FEV,"1.31 fold enrichment (6-mer frequency, TF over GST control)"
same,binding signal,ETV5,"1.29 fold enrichment (6-mer frequency, TF over GST control)"
same,binding signal,HSF1,"1.11 fold enrichment (6-mer frequency, TF over GST control)"
same,binding signal,SPIC,"1.28 fold enrichment (6-mer frequency, TF over GST control)"
same,binding signal,ELF4,"1.3 fold enrichment (6-mer frequency, TF over GST control)"
same,binding signal,ELK4,"1.31 fold enrichment (6-mer frequency, TF over GST control)"
same,binding signal,ETV2,"1.25 fold enrichment (6-mer frequency, TF over GST control)"
same,binding signal,ELF3,"1.33 fold enrichment (6-mer frequency, TF over GST control)"
same,binding signal,CRX,"1.14 fold enrichment (6-mer frequency, TF over GST control)"
same,binding signal,ETV1,"1.25 fold enrichment (6-mer frequency, TF over GST control)"
same,binding signal,ERF,"1.3 fold enrichment (6-mer frequency, TF over GST control)"
same,binding signal,ETV3L,"1.28 fold enrichment (6-mer frequency, TF over GST control)"
same,binding signal,ETS2,"1.28 fold enrichment (6-mer frequency, TF over GST control)"
same,binding signal,SPDEF,"1.23 fold enrichment (6-mer frequency, TF over GST control)"
same,binding signal,ETV7,"1.3 fold enrichment (6-mer frequency, TF over GST control)"
same,binding signal,ELF5,"1.31 fold enrichment (6-mer frequency, TF over GST control)"
same,binding signal,ETV3,"1.25 fold enrichment (6-mer frequency, TF over GST control)"
same,binding signal,ETV6,"1.37 fold enrichment (6-mer frequency, TF over GST control)"
